# Only a selection was taken, and hits are over-represented in it overall.
# Epigenetic reg – Quantitative High-Throughput Screen for Regulators of Epigenetic Control. murine LDR cells, GFP reporter derepression, 30 h. Potency, µM (titrated, usually from 53.9 µM), actives largely listed as activators. 0.2% of 280,000 active; further: nearly all actives have a fitted effect of over 60% in size
#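 In this reporter-derepression format, murine cells bearing a silenced integrated CMV-GFP locus incubate with test compound (30 h, 37 C), then are washed and imaged; fluorescent objects of 20–120 um count as induced cells.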
# HTT ATP protect – qHTS Multiplex Assay to Identify Dual Action Probes in a Cell Model of Huntington: Cytoprotection (ATP). PC12 HTT-Q103 induced, cytoprotection, ATP luminescence, 40 h. Potency, µM (top dose mostly 56.4 µM), usual class: activators. 0.14% of 230,000 active. AID 1471, 2008; further: nearly all actives have a fitted effect of over 45% in size
#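 Readout: ATPlite luminescence (ATP level). Model: stable PC12, inducible Htt exon1 Q103-GFP. Inducer: tebufenozide, 100 nM final. Compounds: dose series. No G418 in medium.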
# PINK1 expr mod – A Quantitative High throughput Screen to Identify Chemical Modulators of PINK1 Expression | PINK1 immunofluorescence, high-content cytometry, 24 h | Potency, µM (highest dose often 76.6 µM), usual class: activators | 0.2% of 410,000 active | AID 624263, 2012; active means well fitted activation curve with a large enough effect; inconclusive means small, poorly fitted or top-dose-only effect; cell line not stated here; further: nearly all actives have a fitted effect of over 65% in size
#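 PINK1 protein, normally rapidly degraded, was detected by immunofluorescence after 24 hour compound treatment of a stable cell line. Titration data (5 concentrations) came from laser-scanning cytometry, with CCCP-treated wells as controls.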
# HttQ103 aggreg – qHTS Multiplex Assay to Identify Dual Action Probes in a Cell Model of Huntington: Aggregate Formation (GFP). PC12 HttQ103-GFP aggregates, Acumen cytometry, 40 h. Potency, µM (doses to about 46.1 µM), hits mostly inhibitors. 1.1% of 220,000 active. AID 1688, 2009; further: nearly all actives have a fitted effect of over 60% in size
#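 Multiplexed with ATP-based cell death, this channel scores GFP aggregates in PC12 cells expressing inducible HTTex1-Q103-GFP. Induction used 100 nM tebufenozide; compounds were tested in concentration series.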
# A number is an active result; n = inactive; u = inconclusive; x = no result shown; ! = a repeat was not active; [ ] = another dose, or the depositor's remark. Unless noted, the call rests on the fitted dose curve; in most records, active means well fitted curve in the direction sought with a large enough effect; inconclusive means small, poorly fitted or top-dose-only effect, or another doubt; inactive means no such curve, though single readings can be large; an effect the other way counts as inactive or inconclusive.
SMILES,Epigenetic reg,HTT ATP protect,PINK1 expr mod,HttQ103 aggreg
Cc1cccc(Nc2ncnc3ccccc23)c1,n,n[10 µM],n,12.6µM
O=C(NCc1ccco1)c1ccccc1NS(=O)(=O)c1ccc(Br)s1,n,n,n,18µM
c1ccc(-c2csc3ncnc(NCCCN4CCOCC4)c23)cc1,n,n[10 µM],n,n
O=C1c2cccc3c(N4CCCCC4)ccc(c23)C(=O)N1CCO,n,n,n,n
O=C(Oc1cc2oc(=O)cc(-c3ccccc3)c2cc1Cl)C1CCCCC1,n,n,n,7.1µM
S=C(NN=C(c1ccccc1)c1ccccn1)N(Cc1ccccn1)Cc1ccccn1,x,x,n,x
Cc1cccc(N2CCN(C(=O)CSCc3c(C)noc3C)CC2)c1C,n,n[10 µM],n,7.1µM
O=C(COc1ccc(Cl)cc1)Nc1ncc([N+](=O)[O-])s1,n,n,16µM,13µM
CCOc1ccccc1N1CCN(Cc2cccc(OC)c2O)CC1,n,n,n,n
C=CCc1cccc(/C=N/NC(=O)CNc2ccccc2)c1O,n,n,n,11µM
Cc1ccc(-c2nnn(C(C)C(=O)N3c4ccccc4CCc4ccccc43)n2)cc1 (centres undefined),n,n[10 µM],n,n
CCOC(=O)c1cc(CC)sc1NC(=O)C1CC(=O)NN1Cc1ccccc1 (centres undefined),n,n[10 µM],n,10µM
COc1ccccc1Cc1c(-c2ccc(OC)c(OC)c2)nc2ccc(Br)cn12,x,x,14.1µM,x
CN1C(=O)C2(OCC(COc3ccc(Cl)cc3)O2)c2ccccc21 (centres undefined),n,n,n,1µM
CN(c1cccc(NC(=O)c2ccc(C(C)(C)C)cc2)c1)S(C)(=O)=O,n,n,n,11.2µM
Cc1ccc(NC(=O)C2=C(c3ccccc3)S(=O)(=O)CCS2(=O)=O)cc1,u,n,n,5.01µM
CN(C)CCNC(=O)/C(=C/c1ccc(-c2ccc(Cl)cc2)o1)NC(=O)c1ccccc1,n,n[0.074 µM],n,3.2µM
Cn1c(Sc2ccccc2Cl)c(C=O)c2ccccc21,n,n,n,n
CCCc1cc(=O)oc2c(C)c(OCC(=O)NC3CC(C)(C)NC(C)(C)C3)ccc12,x,x,n,x
O=C(Cc1ccccc1)CC(CC(=O)c1ccccc1)c1ccccc1 (centres undefined),x,x,n,x
Cc1ccc(S(=O)(=O)N2CCN(c3ccnc4cc(Cl)ccc34)CC2)cc1,n,n,n,15.8µM
COc1ccccc1Nc1nc(-c2ccccc2O)nc2ccccc12,n,n[10 µM],n,n[9.22 µM]
CC(C)n1c(-c2ccc(C(C)(C)C)cc2)n[nH]c1=S,n,n,n,8.9µM
CCc1nnc2n1N=C(c1ccc(Br)cc1)CS2,x,x,n,x
CCN(CC)CCNc1ncnc2c1[nH]c1ccc(OC)cc12,n,n,x,n
SMILES,Epigenetic reg,HTT ATP protect,PINK1 expr mod,HttQ103 aggreg
CCSc1ncc(Cl)c(C(=O)Nc2sc3c(c2C(=O)NC)CCCC3)n1,7.08µM,x,n,x
Cc1ccc(-c2c3c(nc4sc(C(N)=O)c(N)c24)CCC3)cc1,n,n,n,10µM
O=[N+]([O-])c1cc(CN2CCN(c3cccc(C(F)(F)F)c3)CC2)c2cccnc2c1O,n,n,n,8.9µM
CC[C@]1(c2ncc[nH]2)Cc2ccccc2O1,n,n,x,x
CN1/C(=C\C=C2/SC(=S)N(CC(=O)O)C2=O)C(C)(C)c2ccccc21,n,u,n,n[9.22 µM]
O=C(Nc1cccc(Cl)c1)Nc1cc(S(=O)(=O)N2CCCCC2)ccc1Cl,n,n[10 µM],14.1µM,u
O=C(CN1CCSc2ccccc21)NCc1ccccc1F,n,x,n,x
O=C(Nc1ccc(S(=O)(=O)N2CCCCC2)cc1)c1ccccc1Cl,n,n,n,n
COC(=O)c1ccc(Cl)cc1NC(=O)NCCc1c(C)nn(C)c1C,n,x,n,x
O=C(c1cc2c(Cl)nc3ccccc3c2s1)N1CCCCC1,n,x,n,x
Oc1ccc(CN2CCc3ccccc3C2)c2cccnc12,3.5µM,n,n,u
CCc1ccc(C(=O)COC(=O)c2cc([N+](=O)[O-])ccc2NCCO)cc1,n,n[0.074 µM],n,n
O=C(Nc1cccc(Cl)c1Cl)c1ccc(-c2ccccc2)cc1,n,n,11.2µM,n
COc1ccc2nc(NC(=O)Nc3ccccc3)sc2c1,n,n,n,n
Cc1ccc(C2NS(=O)(=O)N=C2N)cc1 (centres undefined),n,n,n,n
O=c1cc(C(Cl)(Cl)Cl)oc2c1ccc1ccccc12,n,n,n,7.1µM
O=C(N/N=C/c1cc(Br)ccc1O)c1cccc(N2CCCC2=O)c1,n,x,n,2.2µM
Cc1ccc(C)c(CSCC(=O)NCc2cccs2)c1,n,3.55µM,n,n
COc1ccc(N=Cc2sc3ccccc3c2Cl)cc1,n,n,n,n
O=[N+]([O-])c1ccc(NNC(=S)Nc2ccc(F)cc2)cc1,n,n[10 µM],14.1µM,u
Cc1ccc(C2C(C=Nc3c(C)n(C)n(-c4ccccc4)c3=O)=C(c3ccccc3)Oc3ccccc32)cc1 (centres undefined),n,n,n,22.4µM
C#Cc1ccc([C@H]2C=C(C(=O)N3CCN(Cc4ccc5c(c4)OCO5)CC3)O[C@@H](OCc3ccc(CO)cc3)C2)cc1,n,n[10 µM],n,n[9.22 µM]
Clc1ccc(Nc2nc(NCc3ccco3)nc3nccnc23)cc1,x,x,n,x
CCCCN1C(=O)/C(=C/C=C2/CC(C)(C)CN2C)SC1=S,14.1µM,n[10 µM],n,n
Cc1c(N=Cc2cccs2)c(=O)n(-c2ccccc2)n1C,n,n,u,n
SMILES,Epigenetic reg,HTT ATP protect,PINK1 expr mod,HttQ103 aggreg
NC(=O)C(c1ccc(Cl)cc1)c1ccc(Sc2ccccc2)nn1 (centres undefined),n,n[10 µM],n,u
N#Cc1c(C(F)(F)F)cc(-c2cccs2)nc1SCC(=O)Nc1cccc(Br)c1,10µM,x,n,x
Cn1cnc([N+](=O)[O-])c1S(=O)(=O)Oc1ccccc1,x,x,n,x
Cc1ccc(N=Cc2ccc(O)cc2O)cc1F,n,n,n,3.2µM
COC(=O)C1=C(N)Oc2cc(C)n(Cc3cccnc3)c(=O)c2C1c1ccc(OC)c(OC)c1 (centres undefined),n,n,n,u
COc1ccc([C@H]2CC(=O)C=C(c3cc(Cl)ccc3OC)C2)cc1,x,x,n,x
CCN(CC)c1ccc2cc(-c3nc(-c4ccc(Cl)cc4Cl)cs3)c(=O)oc2c1,2.8µM,x,n,x
CCn1cc(C(=O)O)c(=O)c2cc(F)c(N3CCN(S(=O)(=O)c4ccc(NC(=O)OC)cc4)CC3)cc21,n,n[10 µM],31.6µM,31.6µM
Cc1cccc(NC(=O)C(C)OC(=O)c2ccccc2NS(=O)(=O)c2cc(C)c(C)c([N+](=O)[O-])c2)c1 (centres undefined),n,n[1.9 µM],20µM,n
N#C/C(=C(/O)c1ccccc1F)c1nc2cc(C(F)(F)F)ccc2s1,n,n[10 µM],u,n[9.22 µM]
CC(=O)Nc1ccc(-n2c(=O)c3ccccc3c3ccccc3c2=O)cc1,n,n[10 µM],n,n[9.22 µM]
CCCCn1c(CCc2ccccc2)nc2cc3[nH]c(=O)c(C(C)C)nc3cc21,x,x,n,x
CCC(C)NS(=O)(=O)c1ccc(S(=O)(=O)Nc2cc3c(cc2C(C)=O)OCO3)cc1 (centres undefined),n,u,n,12.6µM
CCCCCCCCCc1nc2sc3c(c2c(=O)n1NC(=O)c1ccc([N+](=O)[O-])cc1)CC(C)(C)OC3,n,n[10 µM],13µM,n
COc1ccc(Nc2nc(N)nc(CN3CCC(Cc4ccccc4)CC3)n2)cc1,n,n[10 µM],n,n

# Compound activity: PubChem, National Center for Advancing Translational Sciences (NCATS)
